# C diff HTS: blocks growth of Clostridium difficile; Clostridium difficile clinical isolate growth, OD600, 24 h; active compounds read low; actives 0.25% (n = 86,000); growth activity, negative = inhibition, % at 16 µg/mL (by protocol);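 active = mean growth activity at or below -80% and every replicate also at or below -80%; inconclusive = mean at or below -80% but some replicate above -80%; inactive = mean growth activity above -80%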;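 also: 0% = DMSO wells and -100% = levofloxacin 16 µg/mL wells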
# T cruzi growth-1: inhibitors of T. cruzi proliferation | T. cruzi beta-gal in NIH3T3, GalScreen luminescence, 90 h | inhibition, % at 8.34 µM | actives 5.9% (n = 77,000) | AID 624255;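 active = mean inhibition above about 93%, with at least 55% of replicates each passing it, limit read from the data, passing the limit was not always enough; inconclusive = only one of those two conditions holds; inactive = neither condition holds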
# T cruzi growth-2: inhibitors of T. cruzi proliferation; shares compounds with T cruzi growth-1; T. cruzi beta-gal in NIH3T3, GalScreen luminescence, 90 h; inhibition, % at 8.35 µM; actives 72% (n = 5,600);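 active = mean replicate inhibition above about 95% and at least 55% of replicates individually reaching it, limit read from the data; inconclusive = only one of the two criteria is met; inactive = neither criterion is met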
# T cruzi growth-3: blocks T. cruzi growth in NIH3T3 host cells. shares compounds with T cruzi growth-1. T. cruzi beta-gal in NIH3T3, GalScreen luminescence, 90 h. inhibition, % at 2.09 µM. actives 21% (n = 5,600). AID 651740;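 active = mean inhibition above about 95%, with at least 55% of replicates also reaching it, limit read from the data; inconclusive = meets just one of the two conditions; inactive = meets neither condition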;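 also: plate controls were neutral control median for no effect and positive control median for full effect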
# 3T3 cytotox: NIH/3T3 (mouse) viability loss; NIH/3T3 viability, CellTiter-Glo ATP luminescence, 90 h; AID 651742; cytotoxicity (signal decrease), % at 8.35 µM; actives 14% (n = 5,600); shares compounds with T cruzi growth-1;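 active = mean signal decrease across replicates above about 35% based on untreated-well scatter, with enough replicates individually passing, limit read from the data; inconclusive = no rule stated though some were filed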;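 also: 0% = median of neutral control wells and 100% = median of positive control wells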
# 3T3 cytotox 2: kills mouse NIH/3T3 fibroblasts. shares compounds with T cruzi growth-1. NIH/3T3 viability, CellTiter-Glo ATP luminescence, 90 h. inhibition, % at 24.9 µM. actives 56% (n = 5,600). AID 651744;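 active = mean loss of cell viability signal at or above a set limit, and enough replicates individually reaching it; inconclusive = meets only the mean limit or only the replicate share; inactive = meets neither condition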;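 also: 0% = median of neutral control wells and 100% = median of positive control wells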
# * hit, by the source's call; ? = inconclusive; / = no result shown. The entries come from a sample that favours hits as a whole.
SMILES,C diff HTS,T cruzi growth-1,T cruzi growth-2,T cruzi growth-3,3T3 cytotox,3T3 cytotox 2
CC(C)CC#Cc1ccc2c(c1)O[C@@H](CN(C)Cc1ccc(F)cc1)[C@H](C)CN([C@@H](C)CO)S2(=O)=O,4.5,36.3,/,/,/,/
C[C@H](CO)N1C[C@H](C)[C@@H](CN(C)Cc2ccncc2)Oc2ncc(-c3cncnc3)cc2C1=O,5.9,0.2,/,/,/,/
O=C(C[C@H]1C[C@@H]2c3cc(NC(=O)Nc4ccccc4F)ccc3O[C@@H]2[C@H](CO)O1)NCC1CC1,4.2,43.3,/,/,/,/
CCCNC(=O)N(C)C[C@H]1Oc2cc(C3=CCCCC3)ccc2S(=O)(=O)N([C@H](C)CO)C[C@@H]1C,0.2,51.9,/,/,/,/
COc1cccc(S(=O)(=O)N2CCCCN3[C@H](C2)[C@@H](c2ccc(C#CC4CC4)cc2)[C@@H]3CO)c1,-2.1,121.2*,93.5,93.5,4.2,?
Cc1noc(C)c1S(=O)(=O)Nc1ccc2c(c1)C(=O)N([C@H](C)CO)C[C@H](C)[C@H](CN(C)C(=O)C1CCCCC1)OCCCC[C@H](C)O2,3.5,59.0,/,/,/,/
O=C(C[C@H]1CC[C@@H](NS(=O)(=O)c2ccc(F)cc2)[C@H](CO)O1)NCCc1ccncc1,0.7,0.0,/,/,/,/
C[C@H]1CN([C@@H](C)CO)C(=O)c2cc(NC(=O)Nc3ccc(C(F)(F)F)cc3)ccc2O[C@@H]1CN(C)C(=O)Nc1cccc2ccccc12,-3.5,-19.0,/,/,/,/
CCCC#Cc1cnc2c(c1)C(=O)N([C@@H](C)CO)C[C@@H](C)[C@H](CN(C)C(=O)Nc1ccccc1F)O2,-1.7,?,115.2*,89.2,-4.6,39.4*
CN(C)C(=O)c1ccc(-c2ccccc2[C@@H]2[C@@H](C#N)N(C(=O)C3CC3)[C@@H]2CO)cc1,1.2,/,/,/,/,/
C[C@@H]1CN([C@H](C)CO)S(=O)(=O)c2ccc(C3=CCCCC3)cc2O[C@H]1CN(C)Cc1cccnc1,-3.9,/,/,/,/,/
C[C@H]1CN([C@@H](C)CO)C(=O)c2cc(NS(=O)(=O)c3cn(C)cn3)ccc2O[C@@H]1CN(C)CC1CC1,1.9,-7.0,/,/,/,/
CCN1[C@H](C(=O)NCc2cccc(OC)c2)[C@@H](CO)[C@@H]2Cn3c(ccc(C4=CCCC4)c3=O)[C@@H]21,-10.9,-71.2,/,/,/,/
C[C@H]1CN([C@@H](C)CO)C(=O)c2cccc(NC(=O)Nc3ccc(F)cc3)c2O[C@H]1CN(C)S(=O)(=O)c1cccs1,4.1,-126.7,/,/,/,/
C[C@H](CO)N1C[C@H](C)[C@H](CN(C)S(=O)(=O)c2ccc(Cl)cc2)Oc2c(NS(=O)(=O)c3cccs3)cccc2C1=O,-0.9,54.3,/,/,/,/
CO[C@H]1CN(C)C(=O)c2ccc(NC(=O)C3CCCC3)cc2OC[C@@H](C)N(CCC(F)(F)F)C[C@@H]1C,-5.3,-72.6,/,/,/,/
COc1cccc(C#Cc2ccc([C@@H]3[C@@H](C#N)N(C(=O)C4CCC4)[C@@H]3CO)cc2)c1,14.9,102.0*,108.6*,60.9,23.4,10.1
N#C[C@H]1[C@H](c2ccc(C#Cc3ccc(F)cc3)cc2)[C@H](CO)N1C(=O)C1CCC1,-14.2,99.2*,111.6*,72.4,11.5,83.0*
C[C@@H]1CN([C@@H](C)CO)C(=O)c2cc(NS(=O)(=O)c3ccc(Cl)cc3)ccc2O[C@@H](C)CCCCO[C@H]1CN(C)CC1CC1,-4.1,105.6*,107.0*,82.4,15.5,15.0
CC(C)CC#Cc1ccc2c(c1)O[C@H](CN(C)Cc1ccc(F)cc1)[C@@H](C)CN([C@H](C)CO)S2(=O)=O,8.8,49.2,/,/,/,/
CCCC#Cc1ccc2c(c1)O[C@H](CN(C)C(=O)c1ccncc1)[C@@H](C)CN([C@H](C)CO)S2(=O)=O,5.3,74.1,/,/,/,/
O=C(C[C@H]1C=C[C@H](NC(=O)Cc2cccnc2)[C@H](CO)O1)Nc1ccc(-c2ccccc2)cc1,0.5,/,/,/,/,/
Cc1ccccc1S(=O)(=O)N1CC[C@@H]2[C@@H](CO)Nc3ccc(-c4cccc(F)c4)cc3[C@@H]21,-0.3,97.6*,104.2*,111.6*,59.5*,105.7*
CC(C)CC#Cc1cnc2c(c1)C(=O)N([C@@H](C)CO)C[C@@H](C)[C@@H](CN(C)C(=O)Nc1cc(F)ccc1F)O2,3.4,?,103.6*,42.1,36.1*,73.5*
Cc1ccc(S(=O)(=O)N2CC[C@@H]3[C@H](CO)Nc4ccc(-c5cccc(C(=O)N(C)C)c5)cc4[C@@H]32)cc1,9.9,10.9,/,/,/,/
SMILES,C diff HTS,T cruzi growth-1,T cruzi growth-2,T cruzi growth-3,3T3 cytotox,3T3 cytotox 2
C[C@H]1CN([C@@H](C)CO)C(=O)c2cc(-c3cccnc3)cnc2O[C@@H]1CN(C)Cc1ccc(Oc2ccccc2)cc1,-5.2,?,106.8*,78.0,11.9,103.8*
C[C@H](CO)N1C[C@H](C)[C@@H](CN(C)C(=O)Nc2ccccc2F)Oc2ncc(/C=C/c3ccccc3)cc2C1=O,-13.8,118.2*,112.1*,55.5,16.3,17.0
C[C@H](O)C#Cc1ccc2c(c1)O[C@@H](CN(C)C(=O)c1ccccc1)[C@@H](C)CN([C@H](C)CO)S2(=O)=O,2.9,10.1,/,/,/,/
C[C@@H]1CN([C@@H](C)CO)C(=O)c2cccc(N(C)C)c2O[C@H]1CN(C)Cc1ccc(C(=O)Nc2ccccc2N)cc1,1.8,90.1,/,/,/,/
N#C[C@H]1[C@H](c2ccc(C#CC3CC3)cc2)[C@@H](CO)N1S(=O)(=O)c1ccccc1,3.6,96.6*,100.0*,102.8*,3.5,12.6
C[C@@H]1CN([C@@H](C)CO)C(=O)c2cccc(NC(=O)c3ccncc3)c2O[C@H]1CN(C)Cc1ccccc1,-2.3,63.9,/,/,/,/
CC(C)CC#Cc1ccc2c(c1)O[C@@H](CN(C)C(=O)c1cccc(F)c1)[C@H](C)CN([C@H](C)CO)S2(=O)=O,5.7,109.8*,104.5*,91.1,30.5,104.8*
CCC(=O)N1CC[C@H]2[C@H](CO)Nc3ccc(-c4cccc(C#N)c4)cc3[C@H]21,0.3,48.1,/,/,/,/
C[C@H]1CN([C@@H](C)CO)C(=O)c2cccc(NC(=O)Nc3ccc(C(F)(F)F)cc3)c2O[C@@H]1CN(C)C(=O)Nc1ccccc1,100.9,45.4,/,/,/,/
C/C=C/c1cnc2c(c1)C(=O)N([C@H](C)CO)C[C@H](C)[C@H](CN(C)C(=O)Nc1ccccc1F)O2,1.7,19.3,/,/,/,/
C[C@H]1CCCCO[C@@H](CN(C)C(=O)Nc2ccccc2)[C@@H](C)CN([C@@H](C)CO)C(=O)c2cc(NC(=O)Nc3ccccc3)ccc2O1,-6.2,?,110.4*,10.1,-6.4,18.4
C[C@@H]1CN([C@@H](C)CO)C(=O)c2cc(NC(=O)Nc3ccc4c(c3)OCO4)ccc2O[C@@H]1CN(C)S(C)(=O)=O,/,-39.5,/,/,/,/
CO[C@@H]1CN(C)C(=O)c2cc(NC(=O)Nc3cc(F)ccc3F)ccc2OC[C@@H](C)N(C)C[C@@H]1C,/,1.4,/,/,/,/

# Screens as filed in PubChem BioAssay.
